One compound from PubChem BioAssay AID434927 (Sanford-Burnham Center for Chemical Genomics, 2010) can be followed below.

Molecules are shown by their SMILES. Calls of active or inactive are those of the source.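 The calls were made as follows: active = inhibition above about 23% in any of six single-dose repeats (limit read from the data); inactive = the rest.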

This test concerns the target Intestinal-type alkaline phosphatase (Homo sapiens) (UniProt P09923). Kind of test: human IAP inhibitors, confirmation, biochemical, luminescence, single concentration, uHTS hits (AID 434927).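 Also: plate controls were DMSO wells with enzyme for no effect and wells lacking enzyme for full effect.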 Particulars: purified human IAP, CDP-Star luminescence, 30 min; at 8.3 µM; active compounds read high.

Intestinal-type alkaline phosphatase (Homo sapiens), sequence (P09923 whole entry, looked up): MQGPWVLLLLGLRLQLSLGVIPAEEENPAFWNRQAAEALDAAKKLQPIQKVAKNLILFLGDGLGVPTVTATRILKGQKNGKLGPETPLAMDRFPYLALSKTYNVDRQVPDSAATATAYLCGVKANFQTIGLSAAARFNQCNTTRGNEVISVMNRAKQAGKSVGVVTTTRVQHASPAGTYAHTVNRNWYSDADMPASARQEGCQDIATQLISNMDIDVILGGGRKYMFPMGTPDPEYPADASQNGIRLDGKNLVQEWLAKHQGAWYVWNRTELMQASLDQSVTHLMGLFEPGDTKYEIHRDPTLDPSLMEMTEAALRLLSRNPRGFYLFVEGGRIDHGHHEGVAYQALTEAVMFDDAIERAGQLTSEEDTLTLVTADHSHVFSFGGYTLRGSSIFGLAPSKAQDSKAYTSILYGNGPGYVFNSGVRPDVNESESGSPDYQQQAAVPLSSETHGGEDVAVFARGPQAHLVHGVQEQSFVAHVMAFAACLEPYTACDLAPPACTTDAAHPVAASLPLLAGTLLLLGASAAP

Consider `COC(=O)Cn1cc(/C=C2\C(=O)NC(=O)N(c3ccccc3)C2=O)c2ccccc21`, for which the inhibition is 33.9% (active).
